This is a sample that favours compounds with a hit; in the whole collection about 18% have one here.
TDP1 inh: inhibitors of human tyrosyl-DNA phosphodiesterase TDP1 | Q9NUW8 | recombinant TDP1, AlphaScreen DNA substrate cleavage | Potency, µM (top dose mostly 130 µM), inactives show top-dose activity change, negative = inhibition, actives largely listed as inhibitors | 350,000 compounds, 0.28% hits | AID 485290; also: potency is read from the fitted curve at half-maximal effect; nearly all actives have a fitted effect of over 40% in size
Target sequence (Q9NUW8 whole entry, looked up): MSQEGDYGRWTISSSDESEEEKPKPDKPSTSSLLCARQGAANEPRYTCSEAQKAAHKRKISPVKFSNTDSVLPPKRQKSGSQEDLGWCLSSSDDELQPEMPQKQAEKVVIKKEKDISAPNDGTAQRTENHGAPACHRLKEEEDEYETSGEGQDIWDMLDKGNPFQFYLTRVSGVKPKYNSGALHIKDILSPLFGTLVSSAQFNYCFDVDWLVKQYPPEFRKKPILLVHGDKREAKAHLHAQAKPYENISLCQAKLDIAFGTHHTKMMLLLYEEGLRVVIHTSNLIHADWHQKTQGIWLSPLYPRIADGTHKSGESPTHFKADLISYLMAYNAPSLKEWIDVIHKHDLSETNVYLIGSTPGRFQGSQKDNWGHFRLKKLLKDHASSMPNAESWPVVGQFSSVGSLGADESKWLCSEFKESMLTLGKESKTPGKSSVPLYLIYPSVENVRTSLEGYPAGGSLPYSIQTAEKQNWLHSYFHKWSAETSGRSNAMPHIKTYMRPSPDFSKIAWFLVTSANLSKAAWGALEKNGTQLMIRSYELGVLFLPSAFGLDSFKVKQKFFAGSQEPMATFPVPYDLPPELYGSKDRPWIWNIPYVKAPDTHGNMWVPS
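Signal: AlphaScreen proximity between streptavidin donor and anti-FITC acceptor beads on intact substrate. Reaction: Tdp1 1 nM, substrate 15 nM final, 5 min RT after 15 min compound preincubation.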
CtBP-E1A inh: inhibitors of CtBP/E1A interaction | 340,000 compounds, 0.49% hits | AlphaScreen GST-E1A/His-CtBP binding, 1536-well; active compounds read low | AID 651724 | activity change, % (test concentration not listed); in the data active = activity change below about -65%; inconclusive = mostly about -30% to -63%
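AlphaScreen with 125 nM GST-E1A and 125 nM His-CtBP (5X stocks) in Tris pH 8.0, 300 mM NaCl, BSA, Tween 20, TCEP. Compounds preincubated 2 h at 37 deg C, then glutathione donor/nickel acceptor beads added for 1 h at 37 deg C in dark.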
Six1-Eya2 inh: inhibitors of human Six1/Eya2 interaction; 360,000 compounds, 0.56% hits; AlphaScreen GST-Six1/His-Eya2 binding, biochemical; active compounds read low; AID 651725; activity change, % (concentration not given with the values); in the data active = activity change below about -65%; inconclusive = mostly about -30% to -63%
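Homogeneous AlphaScreen proximity assay pairing GST-Six1 with His-tagged Eya2 (added as 5X mix: 250 nM and 500 nM) in 50 mM Tris pH 8.0, 300 mM NaCl, 1 mM TCEP. Glutathione donor and nickel acceptor beads; 1 h, 37 °C, dark.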
IL-1B inflam inh: inflammasome signaling inhibition, IL-1 beta readout | THP-1 LPS/ATP IL-1B secretion, AlphaLISA, 16 h; active compounds read low | activity change, % at 57.5 µM | 360,000 compounds, 4.7% hits; in the data active = activity change below about -50%; inconclusive = mostly about -30% to -49%
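Secreted IL-1B measured by AlphaLISA bead assay after 16 h compound exposure of THP-1 cells; compounds (final up to 57.5 uM) added 1 h before LPS (250 ng/mL) and ATP (1.25 mM) stimulation; lower signal means less secretion.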
TDP1 cell CPT: growth inhibition of DT40 Tdp1-/-;hTDP1 cells with camptothecin (screen for TDP1 inhibitors); chicken DT40 Tdp1-/-;hTDP1 cells + 20 nM CPT, ATP luminescence, 48 h; Potency, µM (top dose mostly 46.2 µM), for the others: top-dose activity change, negative = growth inhibition, actives largely listed as inhibitors; 420,000 compounds, 12% hits; AID 686979; also: potency is read from the fitted curve at half-maximal effect; nearly all actives have a fitted effect of over 55% in size
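Chicken DT40 Tdp1-/- cells stably complemented with human TDP1 were seeded at 400 cells/well in medium containing 20 nM camptothecin, exposed to pin-transferred compounds, and grown at 37 °C for at least 48 hr. Viability was read as ATP luminescence.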
TDP1 cell noCPT: qHTS for Inhibitors of human tyrosyl-DNA phosphodiesterase 1 (TDP1): qHTS in cells in absence of CPT. DT40 Tdp1-/- hTDP1 cells, no CPT, ATP luminescence, 48 h. Potency, µM (top dose mostly 46.2 µM), without a hit: at the highest dose activity change, negative = growth inhibition, hits mostly inhibitors. 420,000 compounds, 15% hits. AID 686978, 2013; also: potency is read from the fitted curve at half-maximal effect; nearly all actives have a fitted effect of over 55% in size
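DT40 Tdp1-/-;hTDP1 cells, no CPT (DMSO vehicle only), 400 cells/well; compounds pin-transferred; ≥48 hr, 37 °C; CellTiter-Glo 30 min RT dark, luminescence read.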
Starred values were filed as active, the others as inactive; ? = inconclusive; nt = not tested or not shown; [ ] = dose if it differs, or a comment. Unless noted, calls follow the shape of the dose curve; as a rule, active = well fitted curve in the direction sought with a large enough effect; inconclusive = small, poorly fitted or top-dose-only effect, or another doubt; inactive = no such curve, though single readings can be large; an effect the other way counts as inactive or inconclusive. % is scaled to controls: 0 for no effect and ±100 for the full control effect.

SMILES	TDP1 inh	CtBP-E1A inh	Six1-Eya2 inh	IL-1B inflam inh	TDP1 cell CPT	TDP1 cell noCPT
Cn1c(-c2ccc(F)cc2)cnc1NCc1ccccc1F	nt	nt	-4	-7	-28%	23µM*
O=S1(=O)N[C@H](Cc2ccccc2)COc2cccc(N3CCC[C@H]3CO)c21	nt	0	-2	-10	-23%	-17%
COc1ccc(CCC(=O)NCc2ccc3c(c2)CCN3C(=O)c2ccc(C)cc2)cc1	1%	nt	nt	nt	?	21µM*
CC(C)c1ccc(S(=O)(=O)N2CCN(C(=S)NCc3ccco3)CC2)cc1	6%	-10	-11	0	15µM*	?
Cc1cc(C)n(-c2nc3ccccc3c(=O)n2OCC(=O)OCc2ccccc2)n1	1%	2	13	73	5.8µM*	5.8µM*
O=C(NNC(=O)c1cccs1)c1ccc(Cl)nc1	89µM*	-17	-3	-10	12%	-12%
Cc1cccc(-c2nc(Cn3c(SCc4cccc(C(F)(F)F)c4)nc4ccncc43)c(C)o2)c1	5%	nt	nt	nt	15µM*	?
CCCCCn1c(CN2CCN(c3cccc(Cl)c3)CC2)nc2c1c(=O)[nH]c(=O)n2C	4%	-9	20	-23	21µM*	?
O=C(Nc1cccc(O)c1)c1cccc(S(=O)(=O)N2CCCC2)c1	-2%	?	-72*	0	-6%	-29%
CNC(=O)/C(C#N)=C/c1ccc(-c2nc3ccccc3s2)o1	4%	0	0	nt	-4%	?
Cc1oc(-c2cccc(Cl)c2)nc1CN1CCC(C(=O)NC(C)C)CC1	5%	nt	nt	nt	-16%	-8%
Cc1sc(NC(=O)CCl)c(C(=O)c2ccccc2)c1C	6%	-13	-18	-98*	18µM*	9.2µM*
CCOc1ccccc1N=Nc1c(C)[nH]n(C(N)=S)c1=O	nt	-1	-4	12	?	15µM*
CC1CCCCC1NC(=O)c1ccc(NS(=O)(=O)c2ccc3[nH]c(=O)[nH]c3c2)cc1 (centres undefined)	-7%	2	-3	-3	?	2%
C[C@H](NC(=O)OC(C)(C)C)c1nnc(SCc2c(F)cccc2Cl)o1	6%	nt	nt	nt	nt	nt
Cc1ccc(Nc2nc(C)c(CCC(C)C)c(=O)[nH]2)cc1	5%	9	-25	-13	?	18µM*
COc1ccccc1NC(=O)CSc1nn2c(=O)c(C)nnc2s1	4%	-82*	?	-4	12%	18%
C[C@H](NC(=O)c1ccccc1F)C(=O)N1CCC2(CC1)NCCc1[nH]cnc12	1%	-3	0	5	-1%	20%
Cc1noc(C)c1S(=O)(=O)Nc1ccc(C(=O)N2CCN(c3ccc(Cl)cc3)CC2)cc1	4%	2	0	-4	?	16µM*
Cc1ccc(OCC(=O)Nc2ccc(N3CCN(C(=O)c4ccco4)CC3)cc2)cc1C	4%	-1	-16	-82*	?	?
Brc1cccc[n+]1CCCCCC[n+]1ccccc1Br	nt	nt	nt	nt	?	18µM*
Cc1cccc(-c2noc(-c3ccc(NCC4CCCO4)c([N+](=O)[O-])c3)n2)c1 (centres undefined)	6%	nt	nt	nt	?	?
CS(=O)(=O)c1ccc(Cl)c(NC(=O)CCc2ccccc2)c1	0%	nt	4	14	9%	-9%
O=C(O)CN(CC(=O)O)CC(=O)O	nt	-96*	-73*	-13	1%	-4%
O=C(COc1cc(F)ccc1[N+](=O)[O-])Nc1ccc(N2CCOCC2)cc1	5%	1	-3	-24	-2%	0%
SMILES	TDP1 inh	CtBP-E1A inh	Six1-Eya2 inh	IL-1B inflam inh	TDP1 cell CPT	TDP1 cell noCPT
CC(Sc1nc2ccccc2c(=O)n1C)C(=O)Nc1ccc2c(c1)OCCO2 (centres undefined)	2%	-8	0	22	8.2µM*	4.1µM*
O=C(COc1ccccc1C(=O)Nc1ccccc1)Nc1cccc([N+](=O)[O-])c1	nt	nt	nt	nt	13µM*	?
CC(=O)[C@H]1CC[C@@H]2[C@H]3CC=C4C[C@@H](O)CC[C@]4(C)[C@H]3CC[C@]12C	15%[21 µM]	nt	nt	nt	nt	nt
Cc1sc(NC(=S)NC(=O)CCc2ccccc2)c(C(N)=O)c1C	0%	-1	0	44	0.21µM*	0.18µM*
CS(=O)(=O)c1cccc(C(=O)NCc2ccc(F)cc2)c1	4%	-1	3	6	-22%	-10%
COc1ccc(N2CC(O)=C(c3nc(-c4ccc(F)cc4)cs3)C2=N)cc1Cl	3%	-22	-11	12	?	?
S=C(NCc1ccccc1)Nc1ccc(Oc2ccccc2)cc1	nt	nt	-2	-1	-15%	?
COc1ccc(C(=O)Nc2cccc(C(=O)Nc3cc(C)ccn3)c2)cc1	nt	8	-4	-2	?	21µM*
Cc1csc(NC(=O)c2cccc(C)c2C)n1	5%	-1	9	-12	?	?
Cn1cc(S(C)=O)c(=O)c2ccc(F)cc21 (centres undefined)	nt	nt	nt	nt	0%	-1%
O=C1OCCC1Sc1nnc(-c2ccccc2Cl)n1Cc1ccccc1 (centres undefined)	0%	5	0	10	-7%	-14%
COc1ccc(/C=C/C(=O)c2c(C)cc(C)[nH]c2=O)c2ccccc12	nt	-4	7	-99*	?	?
C1CCC(Nc2nc3nonc3nc2N2CCSCC2)C1	5%	-4	5	11	-22%	2%
COc1ccc(NS(=O)(=O)c2cc(NC(=O)c3cnc(C)cn3)ccc2N2CCCCC2)cc1	3%	-7	-5	-9	?	?
COC(=O)N=Nc1c(O)n(Cc2ccccc2)c2ccccc12	6%	2	-10	-10	-23%	?
CCOC(=O)c1c(C)nc2sc3c(=O)n(-c4ccc(C(C)=O)cc4)nnc3c2c1-c1ccc(Cl)cc1	0%	-1	-11	-15	?	16µM*
Fc1ccc(N2CCN(C(c3cccs3)c3nnnn3CCc3ccccc3)CC2)cc1 (centres undefined)	0%[56.1 µM]	-16	-15	-4	?	23µM*
Cc1ccc(S(=O)(=O)Cc2nc(-c3ccc(C(=O)NCc4ccccc4C)cc3)oc2C)cc1	-3%	nt	nt	nt	?	?
CCOC(=O)c1ccc(NC(=O)CSc2nc3c(c(=O)n2-c2ccccc2OC)SCC3)cc1	3%	1	-2	2	?	12µM*
Cc1ccc(C(=O)N/N=C\c2sccc2C)cn1	2%	nt	0	-16	1%	10%

Assay outcomes (PubChem)
